Most compounds without a hit are left out; they make up all but 7.9% or so of the library.
HCMV antiviral: human cytomegalovirus inhibition; HFF cells, HCMV-luciferase reporter, 72 h; hits give low values; AID 1259415; activity change, negative = inhibition, % at 57.5 µM; hit rate 4.5% among 410,000; in the data active means activity change below about -60%; inconclusive means no clear call, values can overlap the other calls; inactive means above about -39%
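After 16 h attachment at 37C, HFF cells received test compound and HCMV-luciferase (1 PFU/cell); reporter luminescence read 72 h later, data normalized against buffer-only and known inhibitor Salinomycin.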
LASV entry inh: blocks Lassa virus binding to or entry into cells | Lassa virus pseudotype entry inhibition, cell reporter | Potency, µM (series often up to 37.9 µM), for the others: at the highest dose activity change, negative = inhibition, hits mostly inhibitors | hit rate 1.2% among 300,000; calls by dose curve; tested in HEK293 cells; further: potency means the concentration at half of the fitted maximal effect; nearly all actives have a fitted effect of over 50% in size
FMDV antiviral: blocks foot and mouth disease virus | FMDV antiviral cell-based qHTS | Potency, µM (top dose mostly 57.9 µM), for the others: at the top dose activity change, negative = inhibition, usual class: inhibitors | hit rate 1.2% among 410,000 | AID 1159524; calls by dose curve; tested in HEK293T cells; further: read-out not given here; potency means the concentration at half of the fitted maximal effect; nearly all actives have a fitted effect of over 45% in size
MARV entry inh: blocks Marburg virus binding to or entry into cells; Marburg virus pseudotyped entry inhibition, cell reporter; Potency, µM (top dose mostly 37.8 µM), inactives show at the highest dose activity change, negative = inhibition, hits mostly inhibitors; hit rate 1.8% among 300,000; calls by dose curve; tested in HEK293 cells; further: potency means the concentration at half of the fitted maximal effect
HCV inh: inhibitors of hepatitis C virus infection; Huh7.5.1 HCVcc-Cre infection, luciferase reporter, 44 h; Potency, µM (top dose mostly 41.8 µM), without a hit: top-dose activity change, negative = inhibition, most hits filed as inhibitors; hit rate 3.4% among 340,000; AID 651820; active means well fitted inhibition curve with a large enough effect; inconclusive means small, poorly fitted or top-dose-only effect, or another doubt; inactive means no such curve, though single readings can be large or run the other way; further: potency means the concentration at half of the fitted maximal effect
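A cell-based infection assay in which seeded cells (1,000 per well) receive test compound after 4 h, are inoculated with HCVcc-Cre at approximately 0.5 moi, and are incubated 44 h before luminescence detection.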
* = called active by the depositor; ! = repeats disagree; [ ] = remark or other dose. On the % scale 0 is the no-effect control and ±100 the full control effect.

`O=C(Nc1nc2n(n1)C(c1ccc(F)cc1)C=C(c1ccc(Cl)cc1)N2)c1ccc([N+](=O)[O-])cc1` (stereo unspecified) gave HCMV antiviral inconclusive, LASV entry inh inconclusive, FMDV antiviral -13% and MARV entry inh 2.8µM*.
`CCN(C(=O)C(=O)c1c[nH]c2ccccc12)c1ccccc1` gave HCMV antiviral 27, FMDV antiviral 2% and HCV inh -3%.
Screening CS(=O)(=O)NCCc1csc2nc(-c3ccccc3)nn12 returned HCMV antiviral -37, LASV entry inh -14%[46.1 µM] and FMDV antiviral -9%.
CCOC(=O)C1CCN(CC(=O)Nc2c(C(=O)OC)[nH]c3ccc(Cl)cc23)CC1 was read as HCMV antiviral 60, LASV entry inh inconclusive, FMDV antiviral inconclusive, MARV entry inh 10µM* and HCV inh 10µM*.
`CC(=O)c1cccc(NC(=O)CSc2nnnn2C2CCCC2)c1` gave HCMV antiviral 12, LASV entry inh -5%[46.1 µM], FMDV antiviral 11%, MARV entry inh 6%[46.1 µM] and HCV inh -4%.
For CCc1ccc(N2C=C(C(=O)OC)C(c3ccc(OC)cc3)C(C#N)=C2N)cc1 (stereo unspecified) the results were HCMV antiviral -77* and FMDV antiviral inconclusive.
`COc1ccccc1CNc1nc(NCCNC(C)=O)c2sccc2n1` gave HCMV antiviral 20 and FMDV antiviral -16%.
For O=C([O-])c1ccc(-[n+]2c(-c3ccccc3)cc(-c3ccccc3)cc2-c2ccccc2)cc1 the results were HCMV antiviral 18, FMDV antiviral -23% and HCV inh -1%.
Screening Cc1ccc(C2=NN(C(=O)CCC(=O)O)C(c3cn(-c4ccccc4)nc3-c3ccc(C)cc3)C2)cc1 (stereo unspecified) returned HCMV antiviral -60*, FMDV antiviral -24% and HCV inh 0%.
Screening CCOC(=O)Cc1csc(NC(=O)c2c(C)noc2C)n1 returned HCMV antiviral -99*, FMDV antiviral -28% and HCV inh -8%.
`Cc1cccc(C)c1-n1c(=O)c2nc3ccccc3nc2c2ccccc21` gave HCMV antiviral -96*.
Screening CN1C(=O)C(O)(CC(=O)/C=C/c2ccco2)c2cc(Br)ccc21 (stereo unspecified) returned HCMV antiviral 44, LASV entry inh inconclusive, FMDV antiviral -4%, MARV entry inh inconclusive and HCV inh 11µM*.
For COc1cc(Nc2cc3[nH]c(-c4ccccc4)cc3cn2)cc(C(F)(F)F)c1 the results were HCMV antiviral -11.
COc1ccc(-n2ncc3c(N4CCCCC4)ncnc32)cc1 was read as FMDV antiviral 10µM* and HCV inh inconclusive.
`CCCCn1c(N)c(C(=O)OCCOC)c2nc3ccccc3nc21` gave HCMV antiviral -3, LASV entry inh -12%, FMDV antiviral -1%, MARV entry inh 13%[46.1 µM] and HCV inh 7%.
CCCOC(=O)Nc1ccc([As](=O)(O)O)cc1NC(=O)OCCC was read as HCMV antiviral -80*, LASV entry inh 21%[46.1 µM], FMDV antiviral -8%, MARV entry inh 9%[46.1 µM] and HCV inh 26%.
`Fc1ccccc1CNc1nc(-c2cccnc2)nc2ccccc12` gave HCMV antiviral 12, LASV entry inh inconclusive, FMDV antiviral 3%, MARV entry inh inconclusive and HCV inh 35µM*.
For COc1cccc(Cn2c(=O)c(-c3cccs3)nc3cnc(OCc4ccccc4)nc32)c1 the results were FMDV antiviral -14%.
Screening CCOc1ccccc1Nc1nnc(SCC(=O)N2CCCC2)s1 returned HCMV antiviral 141, LASV entry inh 13%, FMDV antiviral 18%, MARV entry inh 13% and HCV inh 25µM*.
Screening Cc1ncc2c(c1CNC(=O)c1ccc3c(c1)OCO3)CCN(C(=O)c1scc3c1CCCC3)C2 returned FMDV antiviral -16%.

High-throughput results as filed in PubChem BioAssay.
